From PubChem BioAssay (NCATS)
Records with an inconclusive call do not appear. Activity calls are given as the source filed them. Calls follow the shape of the dose curve; as a rule, active = well fitted curve in the direction sought with a large enough effect; inconclusive = small, poorly fitted or top-dose-only effect, or another doubt; inactive = no such curve, though single readings can be large; an effect the other way counts as inactive or inconclusive.

Experiments:
[1] = biological target: Glutathione peroxidase 1 (Homo sapiens) (UniProt P07203); experiment: Primary qHTS Assay for Inhibitors of Recombinant Selenoprotein Glutathione Peroxidase 1 (GPX1) (AID 1845191); also: nearly all actives have a fitted effect of over 65% in size; as to activity, negative = inhibition: % is scaled to controls: 0 for no effect and ±100 for the full control effect
Glutathione peroxidase 1 (Homo sapiens), sequence (P07203 whole entry, looked up): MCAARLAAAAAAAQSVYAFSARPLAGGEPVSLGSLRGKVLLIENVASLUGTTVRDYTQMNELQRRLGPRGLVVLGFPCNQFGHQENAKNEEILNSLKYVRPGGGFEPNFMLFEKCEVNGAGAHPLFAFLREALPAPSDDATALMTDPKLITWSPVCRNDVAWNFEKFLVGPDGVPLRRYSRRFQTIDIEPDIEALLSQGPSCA
In short: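 GR-coupled readout: NADPH consumption tracked by fluorescence, ex 340/em 450 nm, at t=0 and after 15 min at RT. Final mix 10 nM GPX1, 1 mM GSH, 0.5 mM CHP, 0.5 mM NADPH, 100 nM GR, 0.01% BSA, following 30 min enzyme–compound preincubation.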

[2] = biological target: Phospholipid hydroperoxide glutathione peroxidase GPX4 (Homo sapiens) (UniProt P36969); experiment: Primary qHTS Assay for Inhibitors of Recombinant Selenoprotein Glutathione Peroxidase 4 (GPX4) (AID 1845192); also: nearly all actives have a fitted effect of over 65% in size; as to activity change, negative = inhibition: series mostly up to about 50 µM; % is scaled to controls: 0 for no effect and ±100 for the full control effect
Phospholipid hydroperoxide glutathione peroxidase GPX4 (Homo sapiens), sequence (P36969 whole entry, looked up): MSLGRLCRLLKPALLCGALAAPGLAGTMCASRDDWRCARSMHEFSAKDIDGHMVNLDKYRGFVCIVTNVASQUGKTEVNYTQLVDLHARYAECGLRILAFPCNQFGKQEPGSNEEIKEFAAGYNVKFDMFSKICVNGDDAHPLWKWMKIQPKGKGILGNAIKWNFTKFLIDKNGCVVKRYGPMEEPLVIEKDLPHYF
In short: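 Steps: GPX4 plus compound, 30 min RT; add GR/GSH/NADPH master mix; start with cumene hydroperoxide; read 340/450 nm fluorescence at 0 and 15 min. Finals were 200 nM GPX4, 1 mM GSH, 0.5 mM CHP, 0.5 mM NADPH, 100 nM GR.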

[3] = biological target: Luciferin 4-monooxygenase (Photinus pyralis) (UniProt P08659); experiment: Primary firefly luciferase (FLuc) qHTS assay for identification of artifact compounds. (AID 1845220); also: nearly all actives have a fitted effect of over 60% in size;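 as to activity change, negative = inhibition: series mostly up to about 54 µM; plate controls were DMSO vehicle for no effect and no enzyme for full effect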
In short: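 D-luciferin and ATP (10 uM each, final) in Tris acetate buffer pH 7.6 were incubated with compounds for 15 min at room temperature. The reaction was started with 10 nM Photinus pyralis luciferase and luminescence read after 5 min. Percent inhibition was fitted to a 4-parameter Hill equation.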

[4] = system: Nanoluciferase (engineered Oplophorus gracilirostris luciferase); experiment: Primary Nanoluciferase (NLuc) qHTS assay for identification of artifact compounds. (AID 1845222);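 also: series mostly up to about 54 µM; 0% = DMSO and -100% = no enzyme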
In short: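 Diluted conditioned medium from NLuc-expressing S16 cells treated with compounds for 15 min at room temperature, then Nano-Glo substrate added; luminescence read after 5 min. Percent inhibition versus no-enzyme and DMSO controls fitted to 4-parameter Hill equation.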

[5] = Primary redox qHTS assay for identification of artifact compounds. (AID 1845223);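 also: 0% = DMSO and 100% = reference compound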
In short: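 Redox-cycling detection via DTT (250 uM final) oxidation coupled to Amplex Red (25 uM)/HRP (250 mU/mL) in HBSS. 15 min preincubation plus 30 min after DTT, room temperature. Ex/Em 525/598 nm; 4-parameter Hill fit against DMSO and 10 uM DA3003.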

CC(C)(O)C1CCC2(C)C3C(O)C4C(C13)C42CO (stereo not given)
inactive: Potency [1] | Potency [2] | Potency [3] | Potency [4] | Potency [5]

COc1ccc(C)c2sc(NC(=O)c3ccncc3)nc12
inactive: Potency [1] | Potency [2] | Potency [3] | Potency [4] | Potency [5]

CC(=O)OC1C(O)CC(O[C@@H]2O[C@H](CO)[C@@H](O)[C@H](O)[C@H]2O)C2CCC3C(=O)OC(c4ccoc4)CC3(C)C21 (stereo not given in full)
inactive: Potency [1] | Potency [2] | Potency [3] | Potency [4] | Potency [5]

C[C@@H]1C[C@H](O[C@@H]2O[C@H](CO[C@@H]3OC[C@](O)(CO)[C@H]3O)[C@@H](O)[C@H](O)[C@H]2O)CC(C)(C)[C@H]1/C=C/[C@@H](C)O
inactive: Potency [1] | Potency [2] | Potency [3] | Potency [4] | Potency [5]

COc1cc(N2CCC(N(C)C)CC2)ccc1Nc1ncc(Cl)c(Nc2ccccc2P(C)(C)=O)n1
inactive: Potency [1] | Potency [2] | Potency [3] | Potency [4] | Potency [5]

COc1ccc2c3c1O[C@H]1C[C@@H](O)C=C[C@@]31CCN(C)C2
inactive: Potency [1] | Potency [2] | Potency [3] | Potency [4] | Potency [5]

CN(NC(=O)CC(=O)NN(C)C(=S)c1ccccc1)C(=S)c1ccccc1
inactive: Potency [1] | Potency [2] | Potency [3] | Potency [4] | Potency [5]

COc1cc2c(cc1O)C1(Cc3ccc4c(c3C1=O)OCO4)N(C)CC2 (stereo not given)
inactive: Potency [1] | Potency [2] | Potency [3] | Potency [4] | Potency [5]

CC(=O)NC(C(=O)OC1CCC(C)(C)C2CC=C3C(=O)OCC3(O)C12C)C(C)C (stereo not given)
inactive: Potency [1] | Potency [2] | Potency [3] | Potency [4] | Potency [5]

CC1=C2C(=O)C=C(CO)[C@@H]2[C@H]2OC(=O)[C@H](C)[C@@H]2[C@@H](O)C1
inactive: Potency [1] | Potency [2] | Potency [3] | Potency [4] | Potency [5]

COC(=O)C1C(c2ccc(O)cc2)C(C(=O)OC)C1c1ccc(O)cc1 (stereo not given)
inactive: Potency [1] | Potency [2] | Potency [3] | Potency [4] | Potency [5]

C=CC(C)(O)CO[C@@H]1O[C@H](CO)[C@@H](O)[C@H](O)[C@H]1O (stereo not given in full)
inactive: Potency [1] | Potency [2] | Potency [3] | Potency [4] | Potency [5]

OCC1=CC[C@@H]2C=CO[C@@H](O[C@@H]3O[C@H](CO)[C@@H](O)[C@H](O)[C@H]3O)[C@H]12
inactive: Potency [1] | Potency [2] | Potency [3] | Potency [4] | Potency [5]

N#Cc1ccc2[nH]c(O)c(-c3ccc(CN4CCOCC4)cn3)c2c1
inactive: Potency [1] | Potency [2] | Potency [3] | Potency [4] | Potency [5]

CC1[C@@H](O)[C@@H](O)C2[C@]3(C)C(C[C@H]4OC(=O)[C@H](O)[C@]1(O)[C@@]24C)C(C)(O)C[C@H](O)[C@H]3O (stereo not given in full)
inactive: Potency [1] | Potency [2] | Potency [3] | Potency [4] | Potency [5]

CC(C)=CCC/C(C)=C/CC/C(C)=C/CC[C@]1(C)CCc2cc(O)cc(C)c2O1
inactive: Potency [1] | Potency [2] | Potency [3] | Potency [4] | Potency [5]

CC1(C)C(O)CCC2(C)C1C(O)C=C1COC(=O)C12O (stereo not given)
inactive: Potency [1] | Potency [2] | Potency [3] | Potency [4] | Potency [5]

C=C1CCC2C(C)(C)C(O)CCC2(C)C1CCC(C)CCOC(=O)CCC(=O)O (stereo not given)
inactive: Potency [1] | Potency [2] | Potency [3] | Potency [4] | Potency [5]

COC(=O)CC1(O)C(=O)Nc2ccccc21 (stereo not given)
inactive: Potency [1] | Potency [2] | Potency [3] | Potency [4] | Potency [5]

CC(=O)c1cnc2ccc(-c3cc(Cl)c(O)c(Cl)c3)nc2c1NC1CCC(CN(C)C)CC1 (stereo not given)
inactive: activity, negative = inhibition [1] 2.12% [at 9.52 µM] | activity change, negative = inhibition [2] 17.1% [at 9.73 µM] | activity change, negative = inhibition [3] 2.41% [at 11.6 µM] | activity, negative = inhibition [4] 0% [at 11.6 µM] | redox activity (% of DA3003) [5] 2.52% [at 11.5 µM]

COc1cc(/C=C/CO)ccc1O[C@@H]1O[C@H](CO)[C@@H](O)[C@H](O)[C@H]1O
inactive: Potency [1] | Potency [2] | Potency [3] | Potency [4] | Potency [5]

CCC(C)C(=O)O[C@@H]1[C@@H](O)[C@@H](O[C@H]2O[C@H](CO)[C@@H](O)[C@H](O)[C@H]2O)O[C@H](CO)[C@H]1O (stereo not given in full)
inactive: Potency [1] | Potency [2] | Potency [3] | Potency [4] | Potency [5]

C=C[C@H]1[C@H](O[C@@H]2O[C@H](CO)[C@@H](O)[C@H](O)[C@H]2O)OC=C(C(=O)OC)[C@H]1C[C@@H]1N[C@H](C(=O)O)Cc2c1[nH]c1ccccc21
inactive: Potency [1] | Potency [2] | Potency [3] | Potency [4] | Potency [5]

CCOC(=O)N1CCC(NCCNC(=O)c2ccccc2C)CC1
inactive: Potency [1] | Potency [2] | Potency [3] | Potency [4] | Potency [5]

C/C(=C\CO)CC/C=C(\C)C(=O)O[C@H]1[C@H](OC2OC=C(C(=O)O)C3CCC(C)(O)C23)O[C@H](CO)[C@@H](O)[C@@H]1O (stereo not given in full)
inactive: Potency [1] | Potency [2] | Potency [3] | Potency [4] | Potency [5]
